Measurements taken from PubChem BioAssay AID2289 (National Center for Advancing Translational Sciences (NCATS), 2010).
In all, about 340,000 compounds went through this assay and about 3,300 (0.97%) were called active. Another 9% or so got no clear call; they are omitted. Calls come from the whole dose curve; as a rule, active = well fitted inhibition curve with a large enough effect; inconclusive = small, poorly fitted or top-dose-only effect, or effect the other way; inactive = flat fitted curve, though single readings scatter. This is one part of the list.

Assay: qHTS Assay for Modulators of miRNAs and/or Inhibitors of miR-21; note: nearly all actives have a fitted effect of over 55% in size
Details: HeLa miR-21-FLuc reporter, luciferase luminescence, 48 h; actives lower the signal
Summary of the method: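 Compounds were titrated across several concentrations (up to approximately 40 uM) and incubated 48 hours with HeLa miR-21-FLuc reporter cells (miR-21 target sequence downstream of FLuc, endogenous miR-21). Readout was firefly luciferase luminescence after lytic detection reagent.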
Potency is the fitted concentration of half-maximal effect.

Potency, active:
Cc1ccc(C(=O)NCc2ccc3c(c2)CCO3)cc1C 10.4 µM, O=C(O)c1cccc(N=NN2CCCCCC2)c1 0.165 µM, COC(=O)c1ccc(N=NN2CCCCCC2)cc1 5.85 µM, COC(=O)c1ccc(N=NN2CCCCC2)cc1 7.36 µM, COC(=O)c1ccc(N=NN2CCOCC2)cc1 7.36 µM, Cc1cc(C(F)(F)F)c(C#N)c(SCC(=O)Nc2nc3cc(Br)ccc3s2)n1 3.69 µM, Cc1ccc(NC2Nc3cc(C)nn3S2)c(C)c1 (centres undefined) 6.56 µM, CCc1ccc(NC2Nc3cc(C)nn3S2)cc1 (centres undefined) 1.65 µM, Cc1csc(SCc2nnc(-c3ccc(Cl)cc3)o2)n1 4.65 µM, O=C(CSc1nc2ccccc2s1)N/N=C/c1ccccc1C(=O)O 16.5 µM, Cc1c(C=O)c2cc(OCc3ccccc3)ccc2n1C 4.14 µM, COc1ccc(-c2nc3n(c2C)Cc2ccccc2-3)cc1 6.56 µM, Oc1[nH]c2ccccc2c1N=Nc1ccc(F)cc1 5.85 µM, Cc1ccc(N=Nc2c(O)[nH]c3ccc(F)cc23)cc1 1.31 µM, CCOC(=O)c1c(C)[nH]c(C(=O)CSc2ccc(Cl)cc2)c1C 7.36 µM, CCOC(=O)c1c(C)[nH]c(C(=O)COC(=O)C2CC2C)c1C (centres undefined) 2.61 µM, CCOC(=O)c1c(C)[nH]c(C(=O)CSc2nccc(C)n2)c1C 4.65 µM, CCOC(=O)c1c(C)[nH]c(C(=O)COC(=O)CNC(=O)c2ccccc2Cl)c1C 13.1 µM, CCOC(=O)c1c(C)[nH]c(C(=O)COC(=O)CCSc2ccccc2)c1C 13.1 µM, Nc1ccc(-c2nnc(-c3ccc(N)cc3)o2)cc1 3.29 µM, Cc1cccc(-n2cnc(C(=O)NC3CCCCCC3)c2)n1 3.69 µM, Cc1nn(-c2ccccc2)c(Cl)c1/C=N/NC(=O)c1ccnn1C 5.21 µM, Cc1cc(Cl)c2oc(C(=O)N(C)CC3CCOCC3)c(C)c2c1 14.7 µM, C(=C\c1ccco1)/c1ccc2ccccc2n1 0.656 µM, Cc1ccc(NC(=O)CC(=O)c2ccccc2)cc1C 11.7 µM, COC(=O)C1C(=O)c2c([nH]c(C(=O)OC3CCCC3)c2C)CC1C (centres undefined) 1.47 µM, CCn1cnc2sc(-c3ccccc3)cc2c1=O 1.47 µM, Clc1ccccc1OCc1nnc(-c2ccccc2Br)o1 4.65 µM, Cc1ccc(N2C(=O)c3ccccc3NC2(C(=O)O)c2ccccc2)cc1Cl (centres undefined) 2.93 µM, c1ccc(-c2ccc(-c3ccccn3)s2)nc1 0.736 µM, Cc1cccc(-n2ncc3c(NCCCn4ccnc4)ncnc32)c1 10.4 µM, O=C(O)c1ccc(N/N=C/c2cc3ccccc3nc2Cl)cc1 3.29 µM, Cc1ccccc1OCc1nc2ccccc2n1C 1.04 µM, ClC1(Cl)CC1CSc1nc2ccccc2[nH]1 (centres undefined) 14.7 µM, O=[N+]([O-])c1ccccc1COc1ccc(Cl)c2cccnc12 0.293 µM, CN(C)c1ccc(/C=C/c2nnnn2-c2ccccc2)cc1 1.65 µM, O=C(NC(=O)c1ccc(Cl)cc1)OC1CCCCC1 16.5 µM, Cc1ccc(/C=N/n2c(C)nc3ccccc3c2=O)s1 6.56 µM, O=c1[nH]c2ccccc2nc1/C=C/c1ccccc1 2.33 µM, CCCc1ccc(OCc2ccc(C(=O)OC)o2)c(OC)c1 7.36 µM, COc1ccc(/C=C/c2ccncc2)cc1OC 16.5 µM, Cc1cc(Cl)c2oc(C(=O)N3CCN(c4cccc(C)n4)CC3)c(C)c2c1 4.65 µM, Cc1ccc(-c2nnc3ccccc3c2C(=O)Nc2ccc(F)cc2)cc1 6.56 µM, Cc1ccccc1Nc1nc(N)nc(-c2oc3ccccc3c2C)n1 4.65 µM, Nc1ccccc1C(=O)N/N=C1\C2CN3CCN(C2)CC1(c1ccccc1)C3 7.36 µM, O=C(CSc1cccs1)Nc1cccc2ccccc12 10.4 µM, CCc1cc(CNC(=O)CCc2nnc(CCCc3ccccc3)o2)on1 7.36 µM, COc1ccc2oc(C(=O)NC(C)(C)C)c(C)c2c1 3.69 µM, COc1ccc(-c2c(C)nc3c(-c4ccsc4)cnn3c2N)cc1 0.414 µM, COc1ccccc1-c1cnn2c(NC3CCCC3)cc(C)nc12 5.85 µM, CN(C)CCNC(=O)c1cc2c(s1)-c1ccccc1OC2 13.1 µM, Cc1ccc(NC(=O)CNCc2cccs2)c(Br)c1 14.7 µM, Cc1cc(C(=O)Nc2nc3ccc(Cl)cc3s2)nn1C 0.927 µM, O=C(COC(=O)c1cccs1)c1ccc2c(c1)OCCO2 3.69 µM, COc1ccc(-c2cc(C(=O)c3c(N)n(C)c(=O)n(C)c3=O)c3ccccc3n2)cc1OC 4.65 µM, Clc1ccc2nc(N3CCN(c4ccccc4)CC3)sc2c1 0.464 µM, Cc1ccc(C(=O)O/N=C(\N)c2cccnc2)cc1[N+](=O)[O-] 7.36 µM, CCCCNC(=O)N(C)c1nc2ccccc2s1 8.26 µM, CCOC(=O)c1c(C)c(C(=O)NCCc2ccccc2)c(C)n1C 11.7 µM, CCc1c(C)c2ccc(O)c(CN3CCN(c4ccccc4)CC3)c2oc1=O 6.56 µM, Cc1csc2nc(CSc3nc4ccccc4o3)c(Br)n12 4.65 µM, COc1ccc(NC(=O)C2CCCN(c3ncccn3)C2)cc1 (centres undefined) 8.26 µM, O=[N+]([O-])c1ncccc1OCc1ccc(Cl)c(Cl)c1 7.36 µM, O=C(NCc1ccccc1)C(=O)Nc1cccc(C(=O)O)c1 0.185 µM, COc1ccc(C2CC(C)(c3ccc(OC)cc3)Nc3ccccc3N2)cc1 (centres undefined) 7.36 µM, O=C(Nc1ccc2c(c1)OCO2)c1n[nH]c(=O)c2ccccc12 5.85 µM, CCOC(=O)c1c(C)[nH]c2cc(Br)c(O)cc12 16.5 µM, Cc1c(C(=O)OC2CCCC2C)[nH]c2c1C(=O)CCC2 (centres undefined) 6.56 µM, CCn1cnc2sc(C(=O)Nc3ccc4c(c3)OCO4)c(C)c2c1=O 3.16 µM
